Test results taken from ChEMBL document CHEMBL3988442, “University of Dundee, Small-Polar-MMV Screening Library” (2021).
Screen size: about 48,000 compounds; about 13,000 (27%) showed an effect of 50% or more. This is one part of the list.

system: Wolbachia pipientis; assay: Anti-Wolbachia Cell-Based Screen; assay type: functional; parameters: scale not given: in the data most compounds retested in dose-response had high values; details: 5 µM

Row | SMILES | Percent Effect [%]
1 | CC(Cn1cncn1)NCCN1CCc2ccccc21 (stereo not given) | 1.288
2 | CCn1ccnc1CN1CCN(C(C)C)CC1C (stereo not given) | -27.31
3 | CNC(=O)CN1CCO[C@H]2CN(CC3CC3)C[C@H]21.O=C(O)C(F)(F)F.O=C(O)C(F)(F)F | 7.624
4 | Cl.FC(F)CNc1cnc(C2CCNCC2)cn1 | 73.95
5 | Cc1noc(C)c1CNCc1ccccc1N(C)C1CCN(C)CC1 | 3.422
6 | CN1CCCC(Cc2nccnc2Cl)CC1 (stereo not given) | 111.8
7 | O=C(O)C(F)(F)F.O=C(O)C(F)(F)F.O=C(O)C(F)(F)F.c1cc(CN2CCO[C@H]3[C@H](OCCN4CCCC4)CC[C@@H]32)ccn1 | 104.9
8 | O=C(O)C(F)(F)F.O=C(O)C(F)(F)F.c1cncc(OC[C@]23COC[C@H]2CN(C2CCOCC2)C3)c1 | 108.8
9 | Cc1noc(C)c1CN1CCO[C@H]2CNC[C@H]21.Cl.Cl | -6.613
10 | CC(Cn1cncn1)NCc1csc2c1CCCC2 (stereo not given) | -14.34
11 | O=C(O)C(F)(F)F.c1cnc(N2CCC3(CCN(CC4CCOC4)C3)CC2)nc1 (stereo not given) | -13.35
12 | CCS(=O)(=O)N1CCN(CCOC)c2ncccc2C1 | 117.1
13 | Cc1cccc(CN2CCN3C[C@H](Oc4cccnc4)C[C@H]3C2)n1.O=C(O)C(F)(F)F.O=C(O)C(F)(F)F.O=C(O)C(F)(F)F | -1.606
14 | Cc1ccc(N2C[C@@H]3CN(Cc4ccoc4)CCO[C@@H]3C2)nn1.O=C(O)C(F)(F)F.O=C(O)C(F)(F)F | -36.31
15 | CNC(=O)[C@H]1C[C@@H]2CN(C(=O)c3ccncc3F)C[C@@H]2N1C | 2.311
16 | NC(=O)CN1CCCN(C(=O)Cc2ccc3c(c2)OCO3)CC1 | -4.573
17 | O=C(NC[C@]12COC[C@H]1CN(Cc1cccnc1)C2)C1CCC1.O=C(O)C(F)(F)F.O=C(O)C(F)(F)F | 96.22
18 | CC(C)(C)n1cc(C(=O)O)c(-c2ccc(F)cc2F)n1 | 0.2477
19 | O=C(O)C(F)(F)F.O=C(O)C(F)(F)F.c1ccc(CN2CCN3C[C@H](Oc4cncnc4)C[C@H]3C2)nc1 | 117.2
20 | O=C(Cc1csc(-c2ccco2)n1)N1CCN(CCO)CC1 | 5.506
21 | CNCC[C@H]1CC(C)(C)Oc2ccc(C)cc21 | 99.82
22 | CC(=O)c1cc(C(=O)N2CC[C@@H]3CC[C@H](C2)N3C)c(=O)[nH]c1C | -5.325

Row | SMILES | Percent Effect [%]
23 | CCN(CCc1ccccc1)Cn1nc(C)c2c(C)onc2c1=O | 9.974
24 | Cc1cc(CC(=O)N2CCN(C)[C@@H]3CS(=O)(=O)C[C@@H]32)ccc1F | -18.64
25 | Cn1ccnc1CN1CCN2C[C@H](Oc3cncnc3)C[C@H]2C1.O=C(O)C(F)(F)F.O=C(O)C(F)(F)F | -0.7067
26 | COCCN1CCO[C@@H]2CN(Cc3ccccn3)C[C@@H]2C1.O=C(O)C(F)(F)F.O=C(O)C(F)(F)F.O=C(O)C(F)(F)F | -10.28
27 | CC1=NOC2(CCN(Cc3c[nH]c4ccccc34)CC2)C1 | 112.6
28 | O=C1[C@@H]2CCN(Cc3ccoc3)C[C@@H]2OCCN1c1cccnc1 | 8.449
29 | COCCN1CC=C(c2cccc(OC)c2)CC1 | -4.022
30 | C[C@@H]1CN(C2CCOC2)C[C@]12CCN(c1cccnc1)C2=O.O=C(O)C(F)(F)F.O=C(O)C(F)(F)F (stereo not given in full) | 8.884
31 | O=C(O)C(F)(F)F.O=C(O)C(F)(F)F.c1cncc(OC[C@]23COC[C@H]2CN(Cc2cccs2)C3)c1 | -9.167
32 | CCc1cc(CN(C)C(=O)CN2CC(Cc3ccccc3)CC2=O)on1 (stereo not given) | 4.825
33 | COCCN1CCC2(C1)CN(c1ncccn1)C2.O=C(O)C(F)(F)F | -10.62
34 | COCC(=O)N1C[C@@H]2OCCN(Cc3c(C)noc3C)[C@@H]2C1 | -12.28
35 | Fc1cnc(N2CCO[C@H]3CN(CC4CCCC4)C[C@H]32)nc1.O=C(O)C(F)(F)F | -2.844
36 | NC1(c2nc(-c3cccs3)cc(=O)[nH]2)CCCCC1 | -5.956
37 | CCN(CC)CCN1CCO[C@H]2[C@@H](OCc3ccncc3)CC[C@@H]21.O=C(O)C(F)(F)F.O=C(O)C(F)(F)F.O=C(O)C(F)(F)F | 3.809
38 | O=C(O)C(F)(F)F.O=C(O)C(F)(F)F.c1cncc(OC[C@]23COC[C@H]2CN(C2CCC2)C3)c1 | 103
39 | CC(=O)N1CCOCC2(CN(Cc3ccccn3)CCO2)C1.O=C(O)C(F)(F)F.O=C(O)C(F)(F)F (stereo not given) | -7.165
40 | Cc1nc[nH]c1CN1C[C@@H]2OCCN(c3ncccn3)[C@@H]2C1.O=C(O)C(F)(F)F | -20.21
41 | Cc1ccsc1CN1C[C@@H]2CN(Cc3cccnc3)CCO[C@@H]2C1.O=C(O)C(F)(F)F.O=C(O)C(F)(F)F.O=C(O)C(F)(F)F | 13.17
42 | O=S1(=O)NCC2(CCN(Cc3ccc(Cl)s3)C2)Oc2ncccc21 (stereo not given) | 120.8
43 | Cn1cnc(S(=O)(=O)N2C[C@H]3CN(Cc4cccnc4)C[C@H]3C2)c1.O=C(O)C(F)(F)F.O=C(O)C(F)(F)F.O=C(O)C(F)(F)F | -11.02
44 | c1cc(COC[C@@]23CCC[C@@H]2CN(C2CCOCC2)C3)ccn1 | 95.49

Row | SMILES | Percent Effect [%]
45 | O=C(O)C(F)(F)F.O=C(O)C(F)(F)F.O=C(O)C(F)(F)F.c1cncc(CN2CCO[C@H]3[C@H](OCCN4CCCC4)CC[C@@H]32)c1 | 103
46 | NCC1(c2cccc(C(F)(F)F)c2)CCCCC1 | -7.297
47 | O=C(N1CCCC1)N1C[C@H]2CC[C@@H]1CN(Cc1ccncc1)C2 | 3.012
48 | Cn1cc(CN2C[C@@H]3OCCN(c4ncccn4)[C@@H]3C2)cn1.O=C(O)C(F)(F)F.O=C(O)C(F)(F)F | 9.697
49 | Cc1oncc1C(=O)N1CC[C@H]2[C@H](C[C@@H](CN3CCCC3)N2C)C1.O=C(O)C(F)(F)F.O=C(O)C(F)(F)F | 90.36
50 | CN1CCc2nc3c(c(N)c2C1)CCCN3C | 105.5
51 | CCS(=O)(=O)NC[C@]12COC[C@H]1CN(Cc1cccnc1)C2.O=C(O)C(F)(F)F.O=C(O)C(F)(F)F | -8.022
52 | CCCc1nnc2sc(C3CCN(CC)CC3)nn12 | 103.4
53 | O=c1[nH]ccn1CCCN1CC=C(c2cnn(-c3ccccc3)c2)CC1 | 2.052
54 | Cc1cnc(N2CCC3(CCCCN3C)C2)nc1.O=C(O)C(F)(F)F (stereo not given) | -23.72
55 | O=C(O)C(F)(F)F.O=C(O)C(F)(F)F.c1cc(CO[C@H]2CC[C@H]3[C@H]2OCCN3Cc2nccs2)ccn1 | 124.9
56 | COc1ccc(C(=O)C2CCCN(Cc3ccc(C)o3)C2)c(OC)c1 (stereo not given) | -6.752
57 | COCCO[C@@H]1C[C@H]2CN(C(=O)c3ccc(C)nc3)CCN2C1 | -21.72
58 | COc1cccc(Cn2cc(C3=CCN(CC(=O)N(C)C)CC3)cn2)c1 | 105.2
59 | O=C(O)C(F)(F)F.O=C(O)C(F)(F)F.c1cc(CN2C[C@@H]3COC[C@]3(COCC3CC3)C2)ccn1 | 8.652
60 | Cc1nc(C)c(CC(=O)N2CCN(CC(C)C)CC2)c(=O)[nH]1 | -15.6
61 | CC(=O)c1cc(CC(=O)N2CCN(CCOc3ccccc3)CC2)cs1 | -5.45
62 | O=C(O)C(F)(F)F.O=C(O)C(F)(F)F.c1cnc(N2CCO[C@H]3CN(Cc4ccsc4)C[C@H]32)nc1 | 14.83
63 | CO[C@H]1COCCN(Cc2c[nH]c3ccccc23)C1 | -3.317
64 | O=C(O)C(F)(F)F.O=C(O)C(F)(F)F.c1ccc(OC[C@]23COC[C@H]2CN(C2CCOCC2)C3)nc1 | 115.9
65 | c1ccc(CN2C[C@@H]3OCCN(c4cccnc4)[C@@H]3C2)nc1 | -16.65
66 | CC(C)N1CCc2c(CN(C)Cc3ccco3)cncc2C1.Cl.Cl.Cl | 5.952

Row | SMILES | Percent Effect [%]
67 | CN(C)C[C@@H]1C[C@@H]2CN(c3ncc(F)cn3)CC[C@@H]2N1C.O=C(O)C(F)(F)F.O=C(O)C(F)(F)F.O=C(O)C(F)(F)F | -18.44
68 | CN(C)C(=O)CN1CC=C(c2cnn(Cc3ccccc3)c2)CC1 | 99.64
69 | COCCO[C@H]1COCCN(C2CCN(C)CC2)C1 | -1.205
70 | CCS(=O)(=O)NC[C@]12COC[C@H]1CN(Cc1ccncc1)C2.O=C(O)C(F)(F)F.O=C(O)C(F)(F)F | -4.372
71 | Cc1cc(CN2C[C@@H]3COC[C@]3(CNC(=O)c3ccco3)C2)no1.O=C(O)C(F)(F)F | -9.998
72 | O=C(O)C(F)(F)F.O=C(O)[C@]12CCCN(C3CCOC3)C[C@H]1CN(c1ncccn1)C2 (stereo not given in full) | 103.8
73 | Cc1cccc(CO[C@@H]2CC[C@H]3[C@H]2OCCN3Cc2nccs2)n1.O=C(O)C(F)(F)F.O=C(O)C(F)(F)F | -8.72
74 | Nc1cc(-c2cccc3c2CCNC3)ncn1 | 9.212
75 | CCn1cc(C2=CCN(CCCOc3ccccc3)CC2)cn1 | 20.1
76 | CC(C)N1CCC2(CC1)C(=O)N(CCN(C)C)c1ccccc12.O=C(O)C(F)(F)F.O=C(O)C(F)(F)F | 103.6
77 | CC(C)N1[C@H](CN(C)C)C[C@@H]2CN(c3ncc(F)cn3)CC[C@@H]21.O=C(O)C(F)(F)F.O=C(O)C(F)(F)F.O=C(O)C(F)(F)F | 3.695
78 | CC(C)NC(=O)c1ccc2c(c1)C1(CCN(C(C)C)CC1)C(=O)N2.O=C(O)C(F)(F)F | 106.4
79 | O=C(C[C@@H]1COC[C@H]2CN(Cc3cccnc3)C[C@@H]12)NCC1CC1.O=C(O)C(F)(F)F.O=C(O)C(F)(F)F | 115.9
80 | Cc1nc(O)cc(CNC(=O)CC[C@@H]2CCCN3CCCC[C@H]23)n1 | -12.46
81 | Cc1cccc(CN2C[C@H]3CC[C@@H]2CN(Cc2[nH]cnc2C)C3)n1 | -2.11
82 | Cn1cnc(S(=O)(=O)N2CC3(CCN(Cc4ccncc4)C3)C2)c1.O=C(O)C(F)(F)F.O=C(O)C(F)(F)F.O=C(O)C(F)(F)F | 100.9
83 | Fc1cccc(O[C@@H]2C[C@H]3CN(Cc4ccccn4)CCN3C2)c1.O=C(O)C(F)(F)F.O=C(O)C(F)(F)F | -1.961
84 | O=C(CN1CCN(C(=O)Cc2ccc3c(c2)OCCO3)CC1)NC1CC1 | 5.479
85 | COc1ccc2c(ccn2CCN)c1 | -4.94
